Reference: PubChem BioAssay
Calls of active or inactive are those of the source.

What was measured:
Albumin (Bos taurus) = Albumin (Bos taurus) (UniProt P02769); test: bovine serum albumin binders on microarray, profiling panel, artefact control for SMM control protein annotation, biochemical, small-molecule microarray, Alexa647 label, 635/667 nm fluorescence (AID 1118); details: BSA-A647 binding, fluorescence 635 nm, higher = more signal;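 further: score merges 667 nm emission intensity and signal-to-noise per printed compound spot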
[1] = small-molecule microarray binders of probe aXIP, primary screen, biochemical, NeuroSMM set, 635/667 nm fluorescence (AID 1119); details: higher = more signal, called active from +8 up or from −8 down;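 further: probe is the protein aXip251-270 applied at 1 µg/mL to compound-printed slides; binding of probe to printed compounds measured as 667 nm fluorescence plus signal to noise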
[2] = small-molecule binders of probe aNOTCH3, primary screen, biochemical, small-molecule microarray, 635/667 nm fluorescence (AID 1120); details: higher = more signal;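 further: probe is a biotin-tagged antibody raised against NOTCH3 rather than NOTCH3 protein; score merges spot fluorescence near 667 nm with spot signal to noise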
[3] = small-molecule binders of probe aNOTCH2, primary screen, biochemical, small-molecule microarray, 635/667 nm fluorescence (AID 1121); details: higher = more signal;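 further: score merges feature fluorescence read at 667 nm with its signal to noise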
[4] = molecular target: Carbonic anhydrase 2 (Homo sapiens) (UniProt P00918); test: CAII small-molecule binders, profiling panel, biochemical, small-molecule microarray, Alexa647-labelled CAII (AID 1122); details: CAII-A647 binding fluorescence, higher = more signal
[5] = COS7 lysate on small-molecule microarray, probe aHis, 635 nm (AID 1123); details: COS7 cell lysate, fluorescence, higher = more signal;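 further: z-score combines 667nm fluorescence intensity with signal-to-noise per printed compound spot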
[6] = compound binding in COS7 lysate, probe aLAP1, primary screen, cell lysate, small-molecule microarray (AID 1124); details: probe aLAP1, fluorescence, higher = more signal;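 further: lysate comes from COS7 cells expressing LAP1 and is applied at 0.3 µg/mL; score merges spot fluorescence near 667 nm with signal-to-noise over triplicate slides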
Sam68 (KHDRBS1) = test: Sam68 small-molecule binders, primary screen, biochemical, small-molecule microarray, 635 nm fluorescence (AID 1125); details: small-molecule microarray binding, higher = more signal;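 further: score merges 667 nm channel intensity with signal to noise over triplicate slides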
[7] = test system: Chordin-like protein 2 (CHRDL2); test: CHRDL2 small-molecule binders, primary screen, biochemical, small-molecule microarray, 635 nm fluorescence (AID 1126); details: small-molecule microarray binding, fluorescence 635 nm; higher = more signal;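 further: printed compound slides probed with Chrdl2 protein at 4 µg/mL for 1 h at 4 C; score merges 667 nm emission intensity with signal to noise over three replicate slides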
[8] = molecular target: Concanavalin-A (Canavalia ensiformis) (UniProt P02866); test: ConA small-molecule binders, primary screen, artefact control for SMM control protein annotation, biochemical, small-molecule microarray, Alexa647 label, 635 nm (AID 1127); details: ConA-A647 binding fluorescence, higher = more signal;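 further: z combines 667 nm emission intensity with signal-to-noise across three replicate slides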
[9] = anti-His antibody binders, primary screen, artefact control for SMM control protein annotation, biochemical, small-molecule microarray, 635 nm fluorescence (AID 1128); details: anti-His Alexa647 antibody binding, higher = more signal;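 further: score merges feature fluorescence with signal-to-noise for each printed compound spot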
[10] = test system: Human papillomavirus type 1a E7 protein (residues 1-88); test: HPV1a E7 small-molecule binders, primary screen, biochemical, small-molecule microarray, residues 1-88, 635 nm (AID 1129); details: small-molecule microarray binding, fluorescence 635 nm; higher = more signal
[11] = molecular target: Focal adhesion kinase 1 (Homo sapiens) (UniProt Q05397); test: small-molecule microarray binders of FAK, primary screen, biochemical, 635/667 nm fluorescence, BSA, DTT (AID 1130); details: PTK2 binding, 635 nm fluorescence, higher = more signal;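 further: composite of spot emission at 667 nm and signal to noise over triplicate slides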
[12] = test system: Fibrinogen (Alexa647-labelled); test: fibrinogen binders on compound microarrays, profiling panel, artefact control for SMM control-protein annotation, biochemical, small-molecule microarray, 635/667 nm fluorescence (AID 1131); details: fibrinogen-A647 binding fluorescence, higher = more signal;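 further: z-score merges 667 nm fluorescence with per-spot signal-to-noise over triplicate slides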
[13] = molecular target: Follistatin (Homo sapiens) (UniProt P19883); test: follistatin binders on small-molecule microarrays, primary screen, biochemical, small-molecule microarray, 635/667 nm fluorescence (AID 1132); details: FST binding, 635 nm fluorescence, higher = more signal
[14] = molecular target: Fibroblast growth factor 2 (Homo sapiens) (UniProt P09038); test: FGF2 binders on small-molecule microarrays, primary screen, biochemical, small-molecule microarray, 635/667 nm fluorescence (AID 1133); details: small-molecule microarray binding, FGF2, fluorescence 635/667; higher = more signal
[15] = mitochondrial membrane potential change in A549 cells, profiling panel, cell-based, JC-1 fluorescence, basal, 24 h, 100 nL (AID 1138); details: higher = more signal;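 further: A549 lung adenocarcinoma cells under basal conditions with no added stimulus; test concentration not given here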
Lefty1 = Lefty1 binders on small-molecule microarrays, primary screen, biochemical, small-molecule microarray, 635/667 nm fluorescence (AID 1139); details: small-molecule microarray binding, fluorescence 635/667; higher = more signal
[16] = test system: wheat germ agglutinin (Triticum aestivum), Alexa647-labelled; test: wheat germ agglutinin binders on compound microarrays, profiling panel, artefact control for SMM control-protein annotation, biochemical, small-molecule microarray, 635/667 nm fluorescence (AID 1140); details: WGA-A647 binding, 635 nm fluorescence, higher = more signal;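 further: score merges 667 nm feature emission with signal to noise over triplicate slides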
[17] = molecular target: Luciferin 4-monooxygenase (Photinus pyralis) (UniProt P08659); test: firefly luciferase enzyme inhibitors, primary screen, biochemical, luminescence, purified enzyme, 2006 set (AID 1141); details: SteadyGlo luminescence, 30 min, higher = more signal, called active from +8 up or from −8 down;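 further: cell-free assay with purified firefly luciferase at 100 ng per well in PBS; test concentration not given here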
Chain of Luciferin 4-monooxygenase (Photinus pyralis) (P08659 whole entry, looked up): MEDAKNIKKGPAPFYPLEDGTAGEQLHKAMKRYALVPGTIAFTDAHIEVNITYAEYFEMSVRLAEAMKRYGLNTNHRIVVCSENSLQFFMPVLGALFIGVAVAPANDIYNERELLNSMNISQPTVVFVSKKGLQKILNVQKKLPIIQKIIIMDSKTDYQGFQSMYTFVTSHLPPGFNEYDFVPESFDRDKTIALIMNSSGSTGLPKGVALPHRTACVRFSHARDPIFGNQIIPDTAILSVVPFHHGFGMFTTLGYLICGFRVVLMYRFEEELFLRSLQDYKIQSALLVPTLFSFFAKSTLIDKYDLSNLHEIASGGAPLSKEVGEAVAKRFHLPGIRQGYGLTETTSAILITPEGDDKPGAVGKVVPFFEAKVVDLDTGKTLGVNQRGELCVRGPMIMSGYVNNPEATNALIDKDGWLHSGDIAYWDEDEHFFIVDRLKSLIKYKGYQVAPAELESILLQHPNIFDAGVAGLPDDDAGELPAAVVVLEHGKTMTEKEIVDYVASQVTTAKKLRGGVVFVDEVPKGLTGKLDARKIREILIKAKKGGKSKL

Chain of Albumin (Bos taurus) (P02769 whole entry, looked up): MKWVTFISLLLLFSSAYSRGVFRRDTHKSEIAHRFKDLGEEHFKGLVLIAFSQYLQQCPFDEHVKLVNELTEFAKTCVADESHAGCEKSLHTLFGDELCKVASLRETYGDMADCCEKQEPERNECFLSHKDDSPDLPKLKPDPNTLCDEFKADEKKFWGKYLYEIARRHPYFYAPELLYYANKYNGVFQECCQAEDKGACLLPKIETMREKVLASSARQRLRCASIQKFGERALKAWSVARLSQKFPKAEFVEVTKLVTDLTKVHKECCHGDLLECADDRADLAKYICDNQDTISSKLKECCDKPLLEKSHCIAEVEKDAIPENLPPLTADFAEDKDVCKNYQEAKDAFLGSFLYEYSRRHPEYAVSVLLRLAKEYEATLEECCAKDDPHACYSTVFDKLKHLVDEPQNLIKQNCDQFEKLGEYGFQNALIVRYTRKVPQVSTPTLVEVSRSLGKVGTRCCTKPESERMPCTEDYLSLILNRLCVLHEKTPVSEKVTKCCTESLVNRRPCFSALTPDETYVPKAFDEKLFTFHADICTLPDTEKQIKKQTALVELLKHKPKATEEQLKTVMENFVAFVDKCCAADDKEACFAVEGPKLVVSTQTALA
Chain of Concanavalin-A (Canavalia ensiformis) (P02866 whole entry, looked up): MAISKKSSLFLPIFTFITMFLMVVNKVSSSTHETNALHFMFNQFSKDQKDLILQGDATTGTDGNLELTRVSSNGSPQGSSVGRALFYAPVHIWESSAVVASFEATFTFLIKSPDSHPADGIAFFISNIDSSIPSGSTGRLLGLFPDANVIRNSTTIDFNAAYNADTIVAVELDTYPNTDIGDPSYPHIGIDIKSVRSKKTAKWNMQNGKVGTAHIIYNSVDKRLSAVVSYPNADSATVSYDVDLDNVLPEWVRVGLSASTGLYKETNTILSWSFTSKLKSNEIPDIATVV
Chain of Fibroblast growth factor 2 (Homo sapiens) (P09038 whole entry, looked up): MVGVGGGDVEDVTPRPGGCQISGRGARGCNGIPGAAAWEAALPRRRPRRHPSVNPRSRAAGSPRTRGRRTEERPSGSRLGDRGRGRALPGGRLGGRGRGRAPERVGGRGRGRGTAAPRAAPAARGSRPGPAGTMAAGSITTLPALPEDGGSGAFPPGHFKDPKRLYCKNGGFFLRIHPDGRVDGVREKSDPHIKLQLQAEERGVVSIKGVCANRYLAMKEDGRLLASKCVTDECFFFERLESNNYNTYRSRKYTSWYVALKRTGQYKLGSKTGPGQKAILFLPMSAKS
Chain of Focal adhesion kinase 1 (Homo sapiens) (Q05397 whole entry, looked up): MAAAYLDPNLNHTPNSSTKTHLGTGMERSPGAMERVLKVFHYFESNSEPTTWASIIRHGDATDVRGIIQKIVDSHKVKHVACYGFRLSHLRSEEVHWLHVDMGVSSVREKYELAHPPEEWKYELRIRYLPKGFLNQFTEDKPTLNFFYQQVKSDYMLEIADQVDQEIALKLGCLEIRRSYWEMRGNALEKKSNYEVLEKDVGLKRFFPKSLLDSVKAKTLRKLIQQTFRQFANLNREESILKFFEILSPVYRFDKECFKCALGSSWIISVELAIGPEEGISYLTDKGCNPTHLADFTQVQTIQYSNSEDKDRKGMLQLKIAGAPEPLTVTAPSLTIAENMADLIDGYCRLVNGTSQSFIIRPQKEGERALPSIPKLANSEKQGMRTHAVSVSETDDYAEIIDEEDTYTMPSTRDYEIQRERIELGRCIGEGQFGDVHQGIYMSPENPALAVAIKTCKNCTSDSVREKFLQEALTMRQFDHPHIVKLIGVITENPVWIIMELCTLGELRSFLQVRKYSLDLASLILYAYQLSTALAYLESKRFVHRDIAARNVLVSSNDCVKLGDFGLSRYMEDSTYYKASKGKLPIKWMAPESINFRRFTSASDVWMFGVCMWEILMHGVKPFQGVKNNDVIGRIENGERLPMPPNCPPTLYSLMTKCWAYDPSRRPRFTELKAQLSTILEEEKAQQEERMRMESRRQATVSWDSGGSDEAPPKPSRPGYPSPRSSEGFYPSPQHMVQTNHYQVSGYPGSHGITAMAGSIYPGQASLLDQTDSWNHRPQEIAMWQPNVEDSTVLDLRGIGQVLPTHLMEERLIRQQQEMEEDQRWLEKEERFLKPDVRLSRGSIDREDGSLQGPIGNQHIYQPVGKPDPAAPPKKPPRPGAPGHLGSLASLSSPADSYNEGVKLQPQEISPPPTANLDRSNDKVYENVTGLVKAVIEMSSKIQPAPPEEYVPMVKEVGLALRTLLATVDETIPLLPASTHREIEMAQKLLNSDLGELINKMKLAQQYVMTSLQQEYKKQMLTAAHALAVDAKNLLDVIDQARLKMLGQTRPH
Chain of Follistatin (Homo sapiens) (P19883 whole entry, looked up): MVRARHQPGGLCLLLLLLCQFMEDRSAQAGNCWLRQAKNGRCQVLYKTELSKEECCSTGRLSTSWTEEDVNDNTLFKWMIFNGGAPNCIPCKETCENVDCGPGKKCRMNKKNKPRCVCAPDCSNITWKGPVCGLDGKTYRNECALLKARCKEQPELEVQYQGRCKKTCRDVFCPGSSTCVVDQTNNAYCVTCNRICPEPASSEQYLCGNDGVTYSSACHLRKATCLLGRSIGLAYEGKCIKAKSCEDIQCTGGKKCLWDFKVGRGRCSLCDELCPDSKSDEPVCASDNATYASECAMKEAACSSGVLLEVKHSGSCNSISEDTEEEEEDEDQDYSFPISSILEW

Compound	composite z-score (Albumin (Bos taurus))	composite Z-score [1]	composite z-score [2]	composite z-score [3]	composite z-score [4]	composite z-score [5]	composite z-score [6]	composite z-score (Sam68 (KHDRBS1))	composite z-score [7]	composite z-score [8]	composite z-score [9]	composite z-score [10]	composite z-score [11]	composite z-score [12]	composite z-score [13]	composite z-score [14]	z-score [15]	composite z-score (Lefty1)	composite z-score [16]	z-score [17]
CC(C)NC(=O)[C@@]1(Cc2ccccc2I)c2ccccc2C(=O)N(Cc2ccccc2Cl)[C@H]1c1ccc(CO)cc1	0.0517	0.786 (inactive)	-0.0573	-0.0741	0.506	1.73	-0.0064	1.29	0.432	1.1	2.99	1.2	0.252	0.443	1.19	0.566	1.46	0.443	0.858	-0.577 (inactive)
COCCCNC(=O)[C@@]1(Cc2ccccc2)N=C(c2ccc(OCCCO)cc2)O[C@H]1c1ccccc1CN=[N+]=[N-]	0.884	0.294 (inactive)	0.217	0.253	0.752	2.78	0.982	1.32	-1.1	1.12	2.82	1.17	0.944	0.913	1.3	0.122	1.99	0.872	1.18	-0.781 (inactive)
COc1ccc([Si](C)(C)[C@@H]2[C@@H](CC(=O)N3Cc4ccccc4C[C@H]3CO)O[C@]3(C(=O)N(Cc4cccc(N5CCC5=O)c4)c4ccccc43)[C@H]2C)cc1	-0.147	0.3 (inactive)	0.16	-0.117	0.283	1.15	0.0905	1.22	0.711	0.961	0.887	1.12	0.366	0.357	1.22	1.01	-0.256	1.02	0.696	-0.106 (inactive)
O=C(O)[C@H](Cc1ccccc1)n1cc(-c2ccccc2)nn1	0.0644	0.52 (inactive)	-0.0313	-0.164	0.155	-0.065	0.277	0.187	0.238	0.362	0.347	0.6	0.218	0.368	0.571	0.607	-0.469	0.206	0.651	0.899 (inactive)
CCCC=C(CCC)[C@@H](NS(=O)(=O)c1ccc(Cl)cc1)c1ccc(C(=O)OC)cc1	0.196	-0.243 (inactive)	-0.0111	0.0703	0.805	0.314	-0.159	0.674	-0.0433	0.627	0.817	0.843	0.0301	0.539	-0.843	-0.174	0.418	0.181	0.309	2.84 (inactive)
COc1ccc(C(=O)Nc2cccc(CN3C(=O)[C@]4(O[C@H](CCn5cc(CCO)nn5)[C@@H]([Si](C)(C)c5ccc(OC)cc5)[C@@H]4C)c4ccccc43)c2)cc1	0.196	0.165 (inactive)	0.0066	-0.0142	0.43	0.98	-0.0719	1.1	0.306	0.692	-0.0471	1.09	0.258	0.757	1.29	0.188	-1.11	0.834	0.351	-0.1 (inactive)
COC(=O)[C@@]1(Cc2ccc(F)cc2)[C@H]2c3cc(C(=O)N(C)C)n(Cc4ccc(C)o4)c3C[C@H]2CN1C(=O)c1ccccc1	-0.373	0.444 (inactive)	1.6	0.992	0.458	3.29	1.13	0.47	-0.852	-1.67	1.17	0.761	-0.42	-1.92	-1.96	-1.4	0.546	-1.2	0.319	0.483 (inactive)
C=C(C(=O)CC[C@H](OC(C)=O)c1ccccc1OCCO)C(C)C	0.0421	-0.361 (inactive)	0.029	-0.0325	-0.371	-0.754	1.87	-0.4	-0.163	-0.104	-0.29	-0.936	-0.385	-0.262	1.25	0.38	-1.25	0.696	-0.209	0.168 (inactive)
COc1ccc([Si](C)(C)[C@@H]2[C@@H](CCn3cc(CCO)nn3)O[C@]3(C(=O)N(Cc4cccc(N5C(=O)c6cccc7cccc5c67)c4)c4ccccc43)[C@H]2C)cc1	0.695	0.478 (inactive)	0.0351	-0.14	0.224	1.01	0.222	1.29	-0.0468	0.833	1.18	1.16	0.321	0.556	1.16	0.672	-1.1	1.23	0.509	0.178 (inactive)
COC(=O)c1c(CC[C@@H](CO)NC(=O)N[C@H](Cc2ccccc2)Cn2cc(-c3ccccn3)nn2)oc(C(C)=O)c1C(=O)OC	0.687	0.794 (inactive)	-0.154	-0.118	0.71	0.798	1.26	0.954	-0.418	1.09	1.52	-0.178	0.0026	0.801	0.0798	0.451	-0.117	0.004	0.205	0.67 (inactive)
